Source: PubChem BioAssay AID720514 (Broad Institute, 2013)
The whole screen tested about 2,100 compounds, of which about 300 (14%) were called active. About 2% were inconclusive and are not listed. Not all results are given here. Measured potencies and affinities stand elsewhere. Values without a mark were called inactive.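 The calls were made as follows: active = every replicate test run called active, with the signal falling and half-maximal concentration within twice the top valid dose; inconclusive = the replicate test runs disagree in their calls; inactive = every test run inactive, including effects in the opposite direction.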

assay: inhibitors of PGC1a acetylation in cells, dose response, cell-based, cherry-picked samples (AID 720514); details: U2OS PGC1a acetylation, AlphaLISA, overnight; series mostly up to 19.5 µM; activity change, negative = inhibition: at the top concentration;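 also: 0% = neutral control wells and -100% = positive control wells; actives lower the acetylation signal so they count as inhibitors of PGC1a acetylation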

Structure (SMILES)	activity change, negative = inhibition
CCC(C)(C)n1nnnc1C(c1ccccc1OC)N1CCSCC1 (stereo unspecified)	97.3%
CC(NS(=O)(=O)c1ccccc1Cl)C1CC2CCC1C2 (stereo unspecified)	144%
C/C=C(/C)C(=O)O[C@@H]1c2cc(OC)c(OC)c(OC)c2-c2c(cc3c(c2OC)OCO3)C[C@H](C)[C@]1(C)O	111% [at 5 µM]
O=C(CCc1nc2ccccc2c(=O)[nH]1)Nc1ccc(N2CCCCC2)cc1	77.8%
Cn1ncc(C(=O)Nc2ccc(Cl)cc2)c1C(F)(F)F	17.4%
O=C(NCc1ccccc1)C1Cc2c(-c3ccc(Cl)cc3)ccnc2O1 (stereo unspecified)	40.4%
O=C(CCCCCN1C(=O)c2cccc3cccc(c23)C1=O)NCc1cccnc1	237%
O=C(Cc1ccc(Cl)cc1)c1c[nH]c(C(=O)NCc2cccnc2)c1	94.9%
O=C(NCc1cccnc1)c1ccc(NC(=O)c2ccc(Br)cc2)cc1	240%
O=C(CCCc1nc(-c2ccccc2Cl)no1)NCc1cccnc1	124% [at 10 µM]
COc1cccc(N(CC(=O)NCc2cccnc2)S(C)(=O)=O)c1	57.6%
CN(C)CC(O)c1ccc(C=Cc2ccc(Cl)cc2)cc1 (stereo unspecified)	40% [at 5 µM]
CC(=O)Nc1ccc(NC(=O)CN(c2cccc([N+](=O)[O-])c2)S(C)(=O)=O)cc1	251%
COc1ccc(CCn2c(-c3ccc(OC)cc3)nc3c(c(=O)c4ccccc4n3C)c2=O)cc1	44.1% [at 10 µM]
COc1ccccc1/C=C1\SC(=O)N(CCC(=O)NCCCn2ccnc2)C1=O	145% [at 10 µM]
CCN(CC)C(=O)CSc1nnc2nnc3cc(Cl)ccc3n12	43.8%
COC(=O)c1ccc(NC(=O)c2cccnc2)cc1	224% [at 10 µM]
COc1ccccc1NC(=O)c1ccc(NC(=O)CNC(=O)c2ccc(OC)c(OC)c2)cc1	42.6%
COc1ccc(-c2csc3nc(C)nc(N4CCC(C)CC4)c23)cc1OC	76.6%
COc1ccc(Nc2nnc(C)c3ccccc23)cc1	103%
COc1ccc(Nc2nnc(-c3ccc(C(N)=O)cc3)c3ccccc23)cc1	160%
O=C(Cc1ccccc1)Nc1cccc(-c2nc3ncccc3o2)c1	67.1%

Structure (SMILES)	activity change, negative = inhibition
CC1CC(NS(=O)(=O)c2cccs2)CC(C)(C)C1 (stereo unspecified)	194%
COc1ccc(Nc2nc(N)c(C(=O)c3ccc(OC)cc3)s2)cc1	47.2%
Nc1c(C(=O)Nc2ccccc2)sc2ncc([N+](=O)[O-])cc12	63.9%
OC1CCCC1NCc1ccnc2cc(Cl)ccc12 (stereo unspecified)	217%
Cc1ccc(Nc2nnc(C)c3ccccc23)c(C)c1	71.2%
COc1ccc(OC)c(C(=O)/C=C/c2ccccc2C(F)(F)F)c1	89.2%
C[C@@H]1CN([C@H](C)CO)C(=O)c2c(c3ccccc3n2C)-c2ccccc2CO[C@@H]1CN(C)C(=O)Nc1cccc(C(F)(F)F)c1	80.6%
COc1cc(-c2cnc3c(NC(C)=O)cc(-c4ccccc4CN(C)C)cn23)cc(OC)c1OC	70%
Cn1c(CN2CCCC2)nc2cc(NC(=O)COc3ccc(Cl)cc3)ccc21	35.3%
C=CCS(=O)(=O)c1nc2ccccc2s1	95.6% [at 10 µM]
Cc1cc(C)nc(NC(=O)c2c(-c3ccccc3Cl)noc2C)n1	49.6%
COc1ccc(-c2cc(-c3ccccc3O)[nH]n2)cc1OC	80.7%
COc1cc(-c2nnn(CC#N)n2)ccc1OCc1ccccc1	376%
COc1ccccc1NC(=O)N1C[C@@H]2N[C@H](C1)C2c1ccc(/C=C/c2ccccc2)cc1 (stereo partly specified)	42.9% [at 10 µM]
O=C(Nc1ccccc1)C1=C[C@@H](c2ccc(C(F)(F)F)cc2)C[C@@H](OCc2ccc(CO)cc2)O1	107%
O=C(C1CCC1)N1CCN(S(=O)(=O)c2ccccc2)CC1	90.3% [at 10 µM]
COC(=O)C[C@H]1c2cc(C(F)(F)F)ccc2S(=O)(=O)N1Cc1ccc(OC)cc1	62.4%
Cc1nnc(NCc2ccccc2)c2ccccc12	123%
O=C(CC1CC1)N[C@H]1CC[C@H](CCNS(=O)(=O)c2ccc(Cl)cc2)O[C@H]1CO	42.8%
CC(=O)c1cc(-c2ccccc2)n(CCC(=O)NC2CCCCC2)c1C	58.1%
O=C(c1cc(C2CC2)on1)N1CCCC(N2CCN(c3cccc(C(F)(F)F)c3)CC2)C1 (stereo unspecified)	45.6%
COc1cc2cc(-c3ccc(O)cc3O)nc(C)c2cc1OC	19.4%

Structure (SMILES)	activity change, negative = inhibition
O=C(Cc1ccccc1)N1CCN(c2ccc([N+](=O)[O-])cc2)CC1	148%
Cc1ccc(C(=O)N2CCN(c3ccc(NC(=O)c4ccc(Br)o4)cc3)CC2)cc1	131%
O=C(CN1CCC(n2nnc3cc(F)ccc32)CC1)NCc1ccco1	103%
C[C@@H]1CN([C@@H](C)CO)C(=O)c2c(c3ccccc3n2C)-c2ccccc2CO[C@@H]1CN(C)C(=O)Nc1ccc(F)cc1	137%
Cc1cc(C)c2nc(N(CCCN(C)C)C(=O)c3ccc(S(=O)(=O)N4CCCCCC4)cc3)sc2c1	96% [at 10 µM]
CN1c2ccccc2C2(C)CCCC3=Cc4cccc([N+](=O)[O-])c4OC312 (stereo unspecified)	99.6%
Cc1cccc(C(=O)Nc2ccc(C(=O)/C=C/c3cccnc3)cc2)c1	123% [at 10 µM]
O=C(Cc1ccccc1)Nc1ccc(NC(=O)c2cccs2)cc1	176%
O=C(CS(=O)CC(=O)Nc1cccc2c1CCCC2)Nc1ccc(F)cc1 (stereo unspecified)	107%
Nc1c(C(=O)Nc2ccccc2)c2nc3ccccc3nc2n1CCCN1CCOCC1	67.9% [at 10 µM]
Clc1ccc(-c2nnc(-c3ccccc3)nc2N2CCSCC2)cc1	44.6%
CNC(=O)c1nnsc1S(=O)c1ccc(Cl)cc1 (stereo unspecified)	47.6% [at 10 µM]
CC(=O)NC(c1cccc(F)c1)c1nc(-c2cccc(C(C)C)c2)cs1 (stereo unspecified)	41%
COc1cc2nc(SCc3c(C)noc3C)n(CCC3=CCCCC3)c(=O)c2cc1OC	106%
c1ccc(N2CCN(c3ccccc3)C2c2ccncc2)cc1	55.4%
CCC(CC)C(=O)c1c[nH]c(C(=O)NCc2ccccc2)c1	126%
CCOC(=O)C1CCCN(S(=O)(=O)c2ccc3c(c2)NC(=O)CO3)C1 (stereo unspecified)	150%
CCOc1ccc2c(c1)C(C)=CC(C)(C)N2S(=O)(=O)c1ccc(C)cc1	41.8% [at 10 µM]
O=C1CC(Sc2nnc(-c3ccccc3O)o2)C(=O)N1c1ccccc1 (stereo unspecified)	49.7% [at 10 µM]
CCOC(=O)c1[nH]c(C)c(C(=O)Nc2cc(OC)ccc2OC)c1C	50.2%
CC(=O)c1ccc(N2CCN(c3ccc(S(=O)(=O)NCCN(C)C)cc3[N+](=O)[O-])CC2)cc1	79.5%
CC(=O)c1ccc(N2CCN(c3ccc(S(=O)(=O)NCCCN(C)C)cc3[N+](=O)[O-])CC2)cc1	140% [at 10 µM]
